For five molecules, Percent Effect results are on record in ChEMBL document CHEMBL3988442, “University of Dundee, Small-Polar-MMV Screening Library” (2021).

For part of these data: Potency and affinity values are given separately.

Set-up in all cases: scale not given: direction of the effect not stated beside the values
Assay [1] addresses Protein translocase subunit SecA (Escherichia coli (strain K12)) (UniProt P10408). Nature of the assay: Assay to Identify E. coli SecA ATPase Inhibitors. The class given is functional. Particulars: 30 µM.
For assay [2], the target named is T1, Ubiquitin-activating enzyme e1, putative (Leishmania donovani (strain BPK282A1)) (UniProt E9BSI1).
T1 sequence (whole entry): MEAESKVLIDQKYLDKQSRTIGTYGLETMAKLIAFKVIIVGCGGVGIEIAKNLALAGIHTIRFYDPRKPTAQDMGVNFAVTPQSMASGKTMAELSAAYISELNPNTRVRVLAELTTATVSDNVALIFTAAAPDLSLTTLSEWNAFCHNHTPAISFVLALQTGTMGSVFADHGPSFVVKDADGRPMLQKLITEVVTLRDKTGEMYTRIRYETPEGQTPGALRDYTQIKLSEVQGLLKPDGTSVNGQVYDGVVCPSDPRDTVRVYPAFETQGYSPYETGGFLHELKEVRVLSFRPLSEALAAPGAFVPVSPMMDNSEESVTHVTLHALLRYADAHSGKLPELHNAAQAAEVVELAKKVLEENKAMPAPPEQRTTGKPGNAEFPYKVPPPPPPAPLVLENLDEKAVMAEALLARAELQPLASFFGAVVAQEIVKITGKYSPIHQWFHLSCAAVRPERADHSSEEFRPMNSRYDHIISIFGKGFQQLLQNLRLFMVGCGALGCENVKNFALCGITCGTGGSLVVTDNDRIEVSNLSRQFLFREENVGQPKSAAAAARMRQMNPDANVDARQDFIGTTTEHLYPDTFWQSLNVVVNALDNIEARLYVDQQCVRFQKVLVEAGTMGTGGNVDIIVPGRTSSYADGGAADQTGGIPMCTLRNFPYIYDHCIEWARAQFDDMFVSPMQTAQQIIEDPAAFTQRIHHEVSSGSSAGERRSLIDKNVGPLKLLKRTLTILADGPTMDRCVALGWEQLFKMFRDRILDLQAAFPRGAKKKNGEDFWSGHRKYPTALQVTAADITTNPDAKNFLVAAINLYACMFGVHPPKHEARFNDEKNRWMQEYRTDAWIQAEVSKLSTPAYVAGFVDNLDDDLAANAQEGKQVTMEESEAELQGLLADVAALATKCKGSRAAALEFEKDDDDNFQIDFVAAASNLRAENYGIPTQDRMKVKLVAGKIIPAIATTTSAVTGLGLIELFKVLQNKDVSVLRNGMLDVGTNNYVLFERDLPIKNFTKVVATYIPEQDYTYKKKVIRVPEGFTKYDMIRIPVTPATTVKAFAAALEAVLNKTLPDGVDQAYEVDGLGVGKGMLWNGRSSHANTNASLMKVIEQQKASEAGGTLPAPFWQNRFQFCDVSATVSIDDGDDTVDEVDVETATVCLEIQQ
Briefly: Leishmania donovani Ubiquitin Activating Enzyme (LdE1). The class given is functional. Particulars: 30 µM.

For assay [3], the target named is T2, Aspartate--tRNA(Asp/Asn) ligase (Mycobacterium tuberculosis (strain ATCC 25618 / H37Rv)) (UniProt P9WFW3). Further: in the data most compounds retested in dose-response had high values.
T2 sequence (whole entry): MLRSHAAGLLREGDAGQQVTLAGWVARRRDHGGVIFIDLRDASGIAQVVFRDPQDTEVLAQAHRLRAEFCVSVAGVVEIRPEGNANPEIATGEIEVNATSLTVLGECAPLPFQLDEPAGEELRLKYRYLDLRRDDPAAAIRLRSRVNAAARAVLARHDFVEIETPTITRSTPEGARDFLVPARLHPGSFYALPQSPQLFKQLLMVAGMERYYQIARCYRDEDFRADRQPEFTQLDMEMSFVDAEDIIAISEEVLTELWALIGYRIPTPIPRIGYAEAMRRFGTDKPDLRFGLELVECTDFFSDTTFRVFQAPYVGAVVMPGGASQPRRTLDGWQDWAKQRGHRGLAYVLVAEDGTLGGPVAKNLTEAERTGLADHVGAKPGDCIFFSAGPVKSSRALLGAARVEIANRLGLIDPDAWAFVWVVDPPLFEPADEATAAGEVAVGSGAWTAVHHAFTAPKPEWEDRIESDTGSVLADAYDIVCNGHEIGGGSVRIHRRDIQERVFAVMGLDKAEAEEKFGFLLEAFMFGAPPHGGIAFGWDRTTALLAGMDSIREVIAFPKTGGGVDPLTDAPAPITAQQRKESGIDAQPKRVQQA
Nature of the assay: Assay for Asp RNA synthetase-1 from Mycobacterium tuberculosis. The class given is functional. Particulars: 30 µM.

Assay [4] addresses Sialic acid-binding Ig-like lectin 9 (Homo sapiens) (UniProt Q9Y336). Nature of the assay: Hs-Siglec9 ALPHAscreen SOP 20170721. The note with it: 10 µM. A general note: Bead proximity is the source of the signal in Alpha formats.
For assay [5], the system named is Trypanosoma cruzi. Briefly: Trypanosoma cruzi phosphomannomutase and mannose-1-phosphate guanylyltransferase assay. The format is functional. The note with it: 10 µM.
Assay [6] concerns the target T3, Arginase-2, mitochondrial (Homo sapiens) (UniProt P78540).
T3 sequence (whole entry): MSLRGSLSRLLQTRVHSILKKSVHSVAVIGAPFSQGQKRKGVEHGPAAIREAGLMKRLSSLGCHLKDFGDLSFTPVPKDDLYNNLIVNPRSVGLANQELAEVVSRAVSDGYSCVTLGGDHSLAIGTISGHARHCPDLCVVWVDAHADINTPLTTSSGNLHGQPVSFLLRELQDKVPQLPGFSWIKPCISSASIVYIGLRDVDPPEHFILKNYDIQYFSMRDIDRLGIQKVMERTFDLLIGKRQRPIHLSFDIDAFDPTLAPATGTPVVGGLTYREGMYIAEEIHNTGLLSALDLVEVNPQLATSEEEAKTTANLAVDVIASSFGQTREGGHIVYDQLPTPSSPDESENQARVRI
Nature of the assay: in vitro enzyme assay to detect the production of urea directly proportional to the activity of Arginase II. Further: in the data most compounds retested in dose-response had high values. The note with it: 33.3 µM. The format is functional.

The target of assay [7] is T4, Proteasome subunit beta (Trypanosoma cruzi) (UniProt O96673).
T4 sequence (whole entry): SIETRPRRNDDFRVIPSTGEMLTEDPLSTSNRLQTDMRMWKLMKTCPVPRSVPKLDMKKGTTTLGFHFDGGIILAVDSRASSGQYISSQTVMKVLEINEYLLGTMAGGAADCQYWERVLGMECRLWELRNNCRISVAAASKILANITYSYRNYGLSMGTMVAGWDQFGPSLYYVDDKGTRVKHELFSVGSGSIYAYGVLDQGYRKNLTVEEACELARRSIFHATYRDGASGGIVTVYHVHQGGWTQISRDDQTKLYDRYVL
Briefly: Trypanosoma cruzi proteasome chymotrypsin-like activity (TcProtChymo) assay. Further: in the data most compounds retested in dose-response had high values. The class given is functional. The note with it: 9.37 µM.

The species named for assay [8] is Homo sapiens. Briefly: To identify inhibition of the IFN signalling (Jak-Stat) pathway via expression of an eGFP reporter gene under the control of an IFN-stimulated response element (ISRE) containing MxA promoter. The note with it: 30 µM. The format is functional.
Assay [9] deals with Shiga toxin 2 (Escherichia coli O157:H7) (UniProt P09385+P09386). Nature of the assay: E. coli 0.157:H7 Shiga Toxin SOP - stx2 screening assay. The format is functional. The note with it: 30 µM.
Assay [10] has as its target T5, Tyrosyl-tRNA synthetase, putative (Trypanosoma cruzi (strain CL Brener)) (UniProt Q4DSP6).
T5 sequence (whole entry): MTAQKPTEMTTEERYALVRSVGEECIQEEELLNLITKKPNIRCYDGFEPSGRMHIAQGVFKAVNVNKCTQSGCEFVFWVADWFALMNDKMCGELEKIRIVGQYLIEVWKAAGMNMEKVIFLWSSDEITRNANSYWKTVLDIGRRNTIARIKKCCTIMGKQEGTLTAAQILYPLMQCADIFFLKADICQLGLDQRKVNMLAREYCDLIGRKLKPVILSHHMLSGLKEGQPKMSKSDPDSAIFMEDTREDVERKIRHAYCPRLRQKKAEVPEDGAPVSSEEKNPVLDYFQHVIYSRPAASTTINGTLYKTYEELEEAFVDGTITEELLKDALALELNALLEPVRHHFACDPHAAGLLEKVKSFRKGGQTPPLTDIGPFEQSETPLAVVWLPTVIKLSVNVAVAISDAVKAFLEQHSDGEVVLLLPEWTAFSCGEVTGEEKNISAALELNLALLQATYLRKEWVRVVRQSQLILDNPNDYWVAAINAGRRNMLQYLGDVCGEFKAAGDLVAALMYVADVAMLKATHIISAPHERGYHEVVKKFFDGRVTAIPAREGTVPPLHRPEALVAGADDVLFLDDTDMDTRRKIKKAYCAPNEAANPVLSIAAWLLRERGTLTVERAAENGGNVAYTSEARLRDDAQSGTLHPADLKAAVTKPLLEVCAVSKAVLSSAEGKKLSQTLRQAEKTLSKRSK
Briefly: Trypanosoma cruzi tyrosyl tRNA synthetase (TcYRS) _High Tyrosine SOP. Further: in the data most compounds retested in dose-response had high values. The class given is functional. The note with it: 30 µM.

For assay [11], the target named is T5, Tyrosyl-tRNA synthetase, putative (Trypanosoma cruzi (strain CL Brener)). Briefly: Trypanosoma cruzi tyrosyl tRNA synthetase (TcYRS) SOP. The format is functional. Particulars: 30 µM.
The target of assay [12] is Chromo domain-containing protein 1 (Saccharomyces cerevisiae (strain ATCC 204508 / S288c) (Baker's yeast)) (UniProt P32657). Nature of the assay: ScCHD-1 Enzyme Inhibition Assay. Further: in the data most compounds retested in dose-response had high values. The class given is functional. The note with it: 30 µM.
Chain of Chromo domain-containing protein 1 (Saccharomyces cerevisiae (strain ATCC 204508 / S288c) (Baker's yeast)) (P32657 whole entry, the tested form may be a part): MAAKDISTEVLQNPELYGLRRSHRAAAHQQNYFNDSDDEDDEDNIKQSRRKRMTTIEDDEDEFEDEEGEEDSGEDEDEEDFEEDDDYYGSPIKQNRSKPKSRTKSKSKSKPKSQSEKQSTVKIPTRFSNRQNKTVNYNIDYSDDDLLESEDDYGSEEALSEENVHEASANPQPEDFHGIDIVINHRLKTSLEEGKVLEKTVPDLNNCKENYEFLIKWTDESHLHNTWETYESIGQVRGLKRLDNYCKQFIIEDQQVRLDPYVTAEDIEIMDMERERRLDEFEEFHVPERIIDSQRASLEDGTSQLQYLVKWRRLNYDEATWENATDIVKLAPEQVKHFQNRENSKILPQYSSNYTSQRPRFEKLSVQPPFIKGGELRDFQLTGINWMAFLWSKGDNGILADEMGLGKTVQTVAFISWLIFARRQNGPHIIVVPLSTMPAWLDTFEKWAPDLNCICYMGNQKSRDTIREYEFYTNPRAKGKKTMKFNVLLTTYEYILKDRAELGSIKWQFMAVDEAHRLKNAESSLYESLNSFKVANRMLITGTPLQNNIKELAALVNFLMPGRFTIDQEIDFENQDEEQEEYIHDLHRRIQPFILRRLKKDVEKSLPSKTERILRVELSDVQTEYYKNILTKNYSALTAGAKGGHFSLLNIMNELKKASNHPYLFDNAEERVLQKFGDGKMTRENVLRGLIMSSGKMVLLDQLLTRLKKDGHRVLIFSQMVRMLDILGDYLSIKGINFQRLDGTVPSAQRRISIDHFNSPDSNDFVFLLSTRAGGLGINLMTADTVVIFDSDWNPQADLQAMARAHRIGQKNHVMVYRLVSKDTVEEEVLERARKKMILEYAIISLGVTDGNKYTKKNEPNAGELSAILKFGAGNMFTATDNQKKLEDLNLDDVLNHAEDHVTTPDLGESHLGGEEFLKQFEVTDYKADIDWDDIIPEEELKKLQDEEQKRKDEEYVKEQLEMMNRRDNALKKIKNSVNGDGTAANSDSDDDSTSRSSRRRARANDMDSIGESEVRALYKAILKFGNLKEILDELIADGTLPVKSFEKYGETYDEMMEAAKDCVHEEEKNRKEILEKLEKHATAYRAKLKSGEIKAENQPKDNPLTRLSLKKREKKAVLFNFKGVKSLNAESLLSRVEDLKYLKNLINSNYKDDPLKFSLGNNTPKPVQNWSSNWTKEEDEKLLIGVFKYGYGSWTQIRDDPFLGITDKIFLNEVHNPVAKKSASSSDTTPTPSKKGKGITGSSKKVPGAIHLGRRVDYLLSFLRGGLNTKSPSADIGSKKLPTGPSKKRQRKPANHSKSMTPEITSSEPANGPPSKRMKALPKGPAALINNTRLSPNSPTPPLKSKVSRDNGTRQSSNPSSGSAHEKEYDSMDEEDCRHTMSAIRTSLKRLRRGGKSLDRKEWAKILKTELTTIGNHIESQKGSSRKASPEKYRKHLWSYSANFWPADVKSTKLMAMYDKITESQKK

Chain of Protein translocase subunit SecA (Escherichia coli (strain K12)) (P10408 whole entry): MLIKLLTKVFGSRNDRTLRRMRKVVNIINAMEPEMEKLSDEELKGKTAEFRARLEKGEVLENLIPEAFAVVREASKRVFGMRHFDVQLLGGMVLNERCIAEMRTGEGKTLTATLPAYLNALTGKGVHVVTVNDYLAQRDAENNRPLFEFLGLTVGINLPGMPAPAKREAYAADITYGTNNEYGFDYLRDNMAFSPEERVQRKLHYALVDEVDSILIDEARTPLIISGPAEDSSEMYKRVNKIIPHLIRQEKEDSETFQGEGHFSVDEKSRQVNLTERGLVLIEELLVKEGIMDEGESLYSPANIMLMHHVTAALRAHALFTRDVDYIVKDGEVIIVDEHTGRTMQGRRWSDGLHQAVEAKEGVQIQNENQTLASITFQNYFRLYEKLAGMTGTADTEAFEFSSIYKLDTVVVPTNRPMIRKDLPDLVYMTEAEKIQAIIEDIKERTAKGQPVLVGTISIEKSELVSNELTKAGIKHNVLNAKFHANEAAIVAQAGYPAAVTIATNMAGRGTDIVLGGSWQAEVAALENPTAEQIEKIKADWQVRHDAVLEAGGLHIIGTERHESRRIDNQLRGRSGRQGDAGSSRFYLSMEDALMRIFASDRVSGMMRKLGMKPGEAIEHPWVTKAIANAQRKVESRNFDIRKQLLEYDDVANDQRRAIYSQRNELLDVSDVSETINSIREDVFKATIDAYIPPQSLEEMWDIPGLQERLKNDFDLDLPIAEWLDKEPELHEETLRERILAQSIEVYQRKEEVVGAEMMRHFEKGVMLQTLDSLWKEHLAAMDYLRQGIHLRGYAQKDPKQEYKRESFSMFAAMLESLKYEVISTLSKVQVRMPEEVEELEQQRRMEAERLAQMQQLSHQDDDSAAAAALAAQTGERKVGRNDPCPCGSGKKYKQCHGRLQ
Chain of Sialic acid-binding Ig-like lectin 9 (Homo sapiens) (Q9Y336 whole entry): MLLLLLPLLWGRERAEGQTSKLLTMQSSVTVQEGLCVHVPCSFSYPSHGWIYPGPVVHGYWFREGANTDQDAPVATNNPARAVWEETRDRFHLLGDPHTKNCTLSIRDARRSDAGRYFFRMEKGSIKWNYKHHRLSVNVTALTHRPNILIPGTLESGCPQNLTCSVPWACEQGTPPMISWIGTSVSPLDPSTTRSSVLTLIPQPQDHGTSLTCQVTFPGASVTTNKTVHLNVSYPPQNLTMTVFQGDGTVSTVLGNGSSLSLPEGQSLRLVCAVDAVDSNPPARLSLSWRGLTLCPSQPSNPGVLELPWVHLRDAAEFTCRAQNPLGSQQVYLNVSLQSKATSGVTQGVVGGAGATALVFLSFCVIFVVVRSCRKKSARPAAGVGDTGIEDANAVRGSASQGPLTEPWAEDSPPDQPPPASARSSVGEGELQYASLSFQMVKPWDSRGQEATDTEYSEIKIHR

On to `COCCNC(=O)[C@@]12CCO[C@@H]1CCN(Cc1c(C)noc1C)C2`, for which the Percent Effect is -4.83% in assay [1]; 14.3% in assay [2]; 11.2% in assay [3]; -7.07% in assay [4]; 1.85% in assay [5]; 3.24% in assay [6]. Further, the Percent Effect is 8.91% in assay [7]; -9.54% in assay [8]; -12.8% in [9]; 14.2% in [10]; 12.8% in assay [11]; -1.61% in [12].

For `c1ccc(N2CCCC3(CCN(Cc4nccs4)C3)C2)nc1` (stereo not given), the Percent Effect in assay [1] is -1.98%; in assay [2], 14.3%; in [3] it was -1.46%; in assay [4] it was 3.73%; in [5], 0.75%; in assay [6] it was -5.94%. Besides, the Percent Effect in assay [7] is 18.4%; in assay [8], 4.2%; in assay [9], 7.26%; in assay [10] it was 10.6%; in [11], 20%; in assay [12], -11.5%.

Consider `Fc1cnc(N2CCCC3(CCN(Cc4ccsc4)C3)C2)nc1` (stereo not given), for which the Percent Effect in [1] was -5.76%; in [2], 3.9%; in assay [3], 9.59%; in [4] it was -1.26%; in assay [5], 3.02%; in assay [6], -5.26%. For the same molecule, the Percent Effect in assay [7] was 8.56%; in assay [8] it was -2.16%; in assay [9], -9.72%; in [10] it was 6.84%; in [11], 7.69%; in assay [12], 14.2%.

For `NC(=O)CN1CCCN(C(=O)Cc2ccc(F)c(Br)c2)CC1`, the Percent Effect is -6.33% in assay [1]; 10.7% in assay [2]; -0.338% in assay [3]; -0.341% in assay [4]; -3.61% in [5]; -0.444% in assay [6]. Besides, the Percent Effect in [7] was 12.6%; in [8], -6.89%; in assay [9], -17.2%; in assay [10] it was 4.74%; in assay [11], 7.69%; in assay [12] it was -9.76%.

Consider `O=C1C[C@H]2[C@H](CCN2Cc2ccccn2)N1CC1CC1`, for which the Percent Effect is -3.35% in assay [1]; 11.7% in assay [2]; 1.05% in assay [3]; -4.27% in assay [4]; -5.25% in assay [5]; 5.02% in [6]. The Percent Effect in assay [7] was 12.4%; in assay [8], 12.4%; in assay [9] it was -21.2%; in assay [10], 6.76%; in assay [11] it was 2.5%; in assay [12], -6.54%.
